Source: PubChem BioAssay (NCI)
Compounds without any hit were thinned out: in the full panel of roughly 83,000, 20% have a hit.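 Note: values are percent growth. 100 is the growth of untreated cells, values between 100 and 0 indicate rising inhibition; between -100 and 0 indicates cell death.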 Unmarked numbers belong to inactive results. Activity calls are given as the source filed them. How the source made its calls: active means growth percent below 10; inactive means the rest.

Experiments:
Test in all cases: NCI-60 one-dose screen, 48 h (100 = growth as untreated, 0 = no growth, -100 = all killed)
Conditions in all cases: 10 µM unless noted
HCT-15 colon = system: HCT-15 colon
HT29 colon = system: HT29 colon
SNB-75 CNS = system: SNB-75 CNS
SNB-19 CNS = system: SNB-19 CNS
U251 CNS = system: U251 CNS
PC-3 prostate = system: PC-3 prostate
SK-MEL-5 melanoma = system: SK-MEL-5 melanoma
UACC-62 melanoma = system: UACC-62 melanoma
LOX IMVI melanoma = system: LOX IMVI melanoma
SK-MEL-28 melanoma = system: SK-MEL-28 melanoma
SK-MEL-2 melanoma = system: SK-MEL-2 melanoma
EKVX NSCLC = system: EKVX NSCLC
SN12C renal = system: SN12C renal
UO-31 renal = system: UO-31 renal
TK-10 renal = system: TK-10 renal
ACHN renal = system: ACHN renal
CAKI-1 renal = system: CAKI-1 renal
A498 renal = system: A498 renal
CCRF-CEM leukemia = system: CCRF-CEM leukemia
MOLT-4 leukemia = system: MOLT-4 leukemia

SMILES | growth (HCT-15 colon) | growth (HT29 colon) | growth (SNB-75 CNS) | growth (SNB-19 CNS) | growth (U251 CNS) | growth (PC-3 prostate) | growth (SK-MEL-5 melanoma) | growth (UACC-62 melanoma) | growth (LOX IMVI melanoma) | growth (SK-MEL-28 melanoma) | growth (SK-MEL-2 melanoma) | growth (EKVX NSCLC) | growth (SN12C renal) | growth (UO-31 renal) | growth (TK-10 renal) | growth (ACHN renal) | growth (CAKI-1 renal) | growth (A498 renal) | growth (CCRF-CEM leukemia) | growth (MOLT-4 leukemia)
C[C@@H](NC(=O)[C@@H](CC(=O)N1CCC(N2CCCCC2)CC1)N1C(=O)[C@@H](N2C(=O)OC[C@@H]2c2ccccc2)[C@H]1/C=C/c1cccc(Cl)c1)c1ccccc1 | 32.8% | 1.92% (active) | 70.8% | 82.2% | 55.2% | 56.1% | -89% (active) | 89.5% | -43.2% (active) | -29.4% (active) | 96.8% | 66.5% | 84.4% | 58.9% | 78.9% | 91.6% | 69.7% | 84.6% | 50.1% | –
COc1ccc(-c2cc(-c3ccccc3)nc(SCCCCCC(=O)NO)n2)cc1 | 78.1% | 23% | 44.1% | 70.5% | 56.4% | 70.7% | 33.2% | 26.2% | 59.2% | 49.3% | 61.4% | 67.5% | 81.4% | 41.6% | 34.8% | 48.9% | 33.4% | 57.1% | 13.8% | –
Cc1cnc([C@]23CC[C@@H](C)[C@H](C)[C@H]2C2=CC[C@@H]4[C@@]5(C)Cc6c([nH]c7ccccc67)C(C)(C)[C@@H]5CC[C@@]4(C)[C@]2(C)CC3)o1 | 66.8% [100 µM] | 25.7% [100 µM] | 62.4% [100 µM] | 35.6% [100 µM] | 41.7% [100 µM] | 55.4% [100 µM] | 29% [100 µM] | 24.4% [100 µM] | 17.3% [100 µM] | 20.3% [100 µM] | 77.4% [100 µM] | 74% [100 µM] | 36.7% [100 µM] | 39% [100 µM] | 64.2% [100 µM] | 42.7% [100 µM] | 49.7% [100 µM] | 91.9% [100 µM] | 64% [100 µM] | 50.5% [100 µM]
COc1ccc(C(=O)CSc2nccc(Nc3ccc(C(=O)O)cc3)n2)cc1 | 100% | 104% | 102% | 101% | 98% | 102% | 93.6% | 89.7% | 101% | 100% | 103% | 103% | 99.3% | 82% | 103% | 101% | 97.7% | 106% | 105% | –
O=C(N=c1n(-c2ccccc2)nc2n1CCN2C1=NCCN1)c1ccc(Cl)cc1 | 82.5% | 67.5% | 66.3% | 91.9% | 80.8% | 72.7% | 65.6% | 64.1% | 61.2% | 81.3% | 106% | 93.9% | 80.1% | 57.9% | 89.5% | 96.7% | 79.2% | 68.3% | 77.8% | –
Cn1cc(-c2noc(C(=O)c3cn(C)c4ncc(Br)cc34)n2)c2ccccc21 | 97.7% | 105% | 77.9% | 96.6% | 93.8% | 92.3% | 95.6% | 89.3% | 96.8% | 101% | 95.4% | 85.5% | 94.8% | 79.3% | 107% | 102% | 89.5% | 75.3% | -49.1% (active) | 105%
N#CC1C(=O)NC(c2ccccc2[N+](=O)[O-])c2sc3c(F)cccc3c21 (stereo unspecified) | 87.8% | 85.3% | 82.6% | 70.8% | 42.6% | 80% | 75.2% | 9.47% (active) | 91.4% | 111% | 82.6% | 64.8% | 78.1% | 53.8% | 41.1% | 65.8% | 5.27% (active) | -60.7% (active) | 86.9% | 86.6%
Brc1ccc2c(c1)CN(C1CCCCC1)CO2 | 104% | 103% | 82.2% | 103% | 108% | 91.6% | 104% | 105% | 95.1% | 118% | 107% | 101% | 113% | 78.9% | 111% | 98.9% | 102% | 100% | 107% | –
COC(=O)c1cc(O)c2c(c1C(=O)OC)C[C@H]1[C@@H]3CC=C4C[C@@H](O)CC[C@]4(C)[C@H]3CC[C@]21C | 24.6% | 16.2% | 62.2% | 66.9% | 37.5% | 41.3% | 1.59% (active) | 40.9% | 9.77% (active) | 46.3% | 78.7% | 55% | 71.3% | 39.9% | 55% | 39.9% | 26.2% | 49.8% | 37.8% | 35.6%
CCN(CC)CCSC(=O)C(O)(c1ccccc1)C1CCCC1 (stereo unspecified) | 98.6% | 114% | 95.2% | 111% | 108% | 96.9% | 117% | 86.9% | 90.3% | 87% | 106% | 120% | 99.8% | 78.1% | 120% | 105% | 92% | 95.7% | 118% | –
CCCCCn1sc(=O)n(Cc2ccc(CNC(=O)OCc3ccc4cccc(O)c4n3)cc2)c1=O | -20.5% (active) | -49.2% (active) | -4.62% (active) | 37% | 20.1% | 3.68% (active) | -44.7% (active) | -64.2% (active) | -91.5% (active) | -35% (active) | 39.3% | 28.7% | -79.7% (active) | -100% (active) | -54% (active) | -100% (active) | -74.9% (active) | 4.89% (active) | 7.05% (active) | 1.87% (active)
O=C(Nc1cccc(C2=NCCN2)c1)c1cccc(C(=O)Nc2cccc(C3=NCCN3)c2)c1 | 97.6% | 110% | 86.2% | 98% | 101% | 99% | 99.1% | 94.3% | 91.4% | 102% | 103% | 88.6% | 95.7% | 84.5% | 89.3% | 101% | 92.6% | 111% | 104% | 100%
N#C/C(=C(/O)CCCO)c1nc2ccccc2c(=O)[nH]1 | 103% | 108% | 80.6% | 105% | 103% | 92.9% | 107% | 96% | 98% | 110% | 87.7% | 108% | 100% | 106% | 110% | 106% | 149% | 124% | 97.8% | –
Cc1cccc(C[C@H](NC(=O)Nc2ccc(Cl)cc2F)C(=O)N[C@@H]2C(=O)N3C[C@H](OC(=O)CCN(C)C)C[C@H]3C(=O)N3CCCC[C@H]3C(=O)N[C@@H](C)C(=O)N3C[C@H](C)C[C@H]3C(=O)O[C@H]2C)c1 | 64.8% | 5.77% (active) | 13.5% | 21.3% | 22.9% | 16.7% | 6.65% (active) | 13.4% | 23.9% | 25.8% | 24.4% | 47.3% | 12.5% | 31.1% | 47.8% | 27.5% | 15.5% | -11.1% (active) | 42.4% | –
Cc1ncc(C(=O)Nc2ccc(CN3CCN(C)CC3)c(C(F)(F)F)c2)cc1C#Cc1c(N)ncc2ccc(C#N)cc12 | 28% | 11.9% | 56.4% | 77.5% | 68.5% | 48.7% | 16.2% | 22.5% | -62.4% (active) | 23.7% | 39.7% | 57.5% | 32.9% | 19.3% | 37% | 12.3% | 16.1% | 6.65% (active) | 38.1% | –
